From article PMC5540273 (PLoS ONE, 2017) come the findings set out here.

Some test systems named below: ZAK; ZAP70; p38-delta.
What all share (conditions): concentration: 1 μM, replicates: in singlicate; n = 1
The next assay concerns T1, p38-alpha.
T1 construct: gene MAPK14

The next assay concerns T2, p38-beta.
T2 construct: gene MAPK11

The next assay concerns T3, p38-gamma.
T3 construct: gene MAPK12
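Further: KINOMEscan kinase panel screen.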

`O=c1[nH]cc(-c2ccc(N3CCOCC3)cc2)c2sc(-c3cn[nH]c3)cc12` [GSK2276055]: the “%Inh” value with ZAK came to 69%; in the assay on ZAP70, 0%; in the assay on p38-alpha it was 8%; in the assay on p38-beta, 0%; in the assay with p38-delta it was 41%; in the assay with p38-gamma, 36%.
On to `COc1ccc(-c2coc3ccc(-c4nnc(SCc5ccc(OC)c(C(F)(F)F)c5)o4)cc23)cc1`, for which the “%Inh” value in the assay on ZAK is 0%; in the assay on ZAP70, 0%; with p38-alpha, 0%; in the assay on p38-beta, 6%; in the assay on p38-delta, 6%; in the assay on p38-gamma, 16%.
Turning to `CCn1c(-c2nonc2N)nc2c(C#CC(C)(C)O)ncc(OCCCCN)c21.O=C(O)C(F)(F)F.O=C(O)C(F)(F)F` [GSK507274], the “%Inh” value was determined as 36% in the assay with ZAK; 0% with ZAP70; 0% in the assay on p38-alpha; 0% in the assay on p38-beta; 27% with p38-delta; 0% in the assay with p38-gamma.
Turning to `NCCCC(NC(=O)c1cc(Br)c(-c2ccnc3[nH]ccc23)s1)c1ccccc1.O=C(O)C(F)(F)F.O=C(O)C(F)(F)F` (stereo not drawn) [GSK1287544], the “%Inh” value with ZAK came out at 59%; in the assay on ZAP70, 0%; in the assay with p38-alpha it was 0%; with p38-beta, 0%; in the assay on p38-delta, 0%; in the assay on p38-gamma, 10%.
With `CC(C)c1nc(-c2cccc(NS(=O)(=O)c3c(F)cccc3F)c2F)c(-c2ccnc(Nc3ccc(N4CCOCC4)nc3)n2)s1` [GSK2008607], the “%Inh” value in the assay with ZAK is 99.1%; with ZAP70, 0%; in the assay with p38-alpha, 81%; in the assay on p38-beta, 51%; in the assay on p38-delta, 0%; in the assay with p38-gamma, 0%.
As for `CN(C)S(=O)(=O)c1cc(-c2ccc3nccc(-c4cccc(S(N)(=O)=O)c4)c3c2)cnc1N` [GSK1669921], the “%Inh” value in the assay with ZAK worked out at 0%; with ZAP70, 4%; in the assay with p38-alpha, 0%; in the assay on p38-beta, 0%; in the assay with p38-delta it was 44%; with p38-gamma, 23%.
`COc1ccc(Nc2nccc(NCCNC(=O)c3cc4ccccc4s3)n2)cc1` [GSK1379896]: the “%Inh” value in the assay on ZAK was found to be 0%; with ZAP70, 0%; with p38-alpha, 13%; in the assay with p38-beta, 0%; in the assay with p38-delta it was 11%; in the assay on p38-gamma it was 5%.
In the case of `Nc1ncc(-c2ccc3nccc(-c4ccncc4)c3c2)cc1S(=O)(=O)N1CCOCC1` [GSK1627798], the “%Inh” value in the assay with ZAK, with ZAP70, with p38-alpha, in the assay with p38-beta, in the assay on p38-delta and with p38-gamma was 0% each time.
Take `Cl.NC(=O)c1cccc(Nc2nccc(Nc3ccc(Oc4c(Cl)cccc4Cl)c(Cl)c3)n2)c1` [GW659009]: the “%Inh” value in the assay with ZAK is 10%; in the assay with ZAP70, 0%; with p38-alpha it was 0%; in the assay with p38-beta, 100%; with p38-delta, 0%; in the assay on p38-gamma, 0%.
Regarding `Cc1cccc(NC(=O)Nc2ccc(Oc3ncnc4ccn(C)c34)cc2)c1`, the “%Inh” value with ZAK, with ZAP70, with p38-alpha, with p38-beta, in the assay with p38-delta and with p38-gamma was 0% each time.
In the case of `CN(C)Cc1ccc(-c2ccc3c(Nc4ccc(Oc5ccccn5)cc4)ccnc3c2)o1` [GW567148], the “%Inh” value is 65% in the assay on ZAK; 0% with ZAP70; 0% in the assay on p38-alpha; 0% in the assay on p38-beta; 38% with p38-delta; 0% with p38-gamma.
As for `O=C(Nc1cccc(Oc2ccc3nc(NC(=O)C4CC4)cn3n2)c1)c1ccccc1C(F)(F)F`, the “%Inh” value was 25% with ZAK; 0% with ZAP70; 9% with p38-alpha; 15% with p38-beta; 17% with p38-delta; 42% in the assay on p38-gamma.
Take `Cc1ccc(F)c(C(=O)Nc2cccc(-c3nn4ccccc4c3-c3ccnc(Nc4cccc(F)c4)n3)c2)c1F` [GSK361061]: the “%Inh” value with ZAK is 89%; in the assay with ZAP70, 0%; in the assay with p38-alpha it was 29%; in the assay with p38-beta, 76%; in the assay with p38-delta, 0%; in the assay with p38-gamma, 12%.
Regarding `COc1cccc(C2=C(Nc3ccc(Cl)c(C(=O)O)c3)C(=O)NC2=O)c1` [SB-390769], the “%Inh” value in the assay with ZAK was determined as 0%; with ZAP70, 5%; in the assay on p38-alpha, 12%; in the assay with p38-beta it was 0%; in the assay on p38-delta, 45%; with p38-gamma, 100%.
On to `CN(c1ccc(NC(=O)Nc2cc(C(F)(F)F)ccc2F)cc1)c1ccnc(Nc2ccc(S(N)(=O)=O)cc2)n1` [GW809893], for which the “%Inh” value with ZAK was determined as 94.8%; in the assay on ZAP70, 27%; in the assay with p38-alpha, 9%; in the assay with p38-beta, 88%; in the assay with p38-delta it was 91.7%; in the assay with p38-gamma, 85%.
Regarding `Cl.Cl.NCC(NC(=O)c1cc(-c2ccccc2)c(-c2ccnc3[nH]ccc23)s1)c1ccccc1` (stereo not drawn) [GSK1321561], the “%Inh” value in the assay on ZAK came to 46%; in the assay on ZAP70 it was 0%; in the assay on p38-alpha, 0%; in the assay on p38-beta it was 0%; with p38-delta, 47%; with p38-gamma, 0%.
On to `Cc1ccc(S(=O)(=O)Nc2ccc(Nc3nccc(Nc4cccc5[nH]ncc45)n3)cc2)cc1` [GSK581271], for which the “%Inh” value with ZAK turned out to be 13%; in the assay with ZAP70 it was 0%; in the assay on p38-alpha it was 0%; in the assay on p38-beta it was 0%; in the assay with p38-delta it was 46%; in the assay with p38-gamma, 0%.
For the molecule `CCS(=O)(=O)c1ccc(OC)c(Nc2nccc(-c3c(-c4cccc(NC(=O)c5c(F)cccc5F)c4)nn4ncccc34)n2)c1` [GSK326180], the “%Inh” value was 28% with ZAK; 46% in the assay on ZAP70; 99.9% in the assay on p38-alpha; 99.6% with p38-beta; 47% in the assay with p38-delta; 0% in the assay on p38-gamma.
Turning to `O=C(O)C(F)(F)F.O=C(O)C(F)(F)F.O=c1[nH]ccc2nc(N[C@@H]3CCCNC3)nc(Nc3ccc(S(=O)(=O)N4CCOCC4)cc3)c12` [GSK2177277], the “%Inh” value with ZAK was found to be 0%; with ZAP70, 71%; in the assay on p38-alpha, 0%; with p38-beta, 0%; in the assay with p38-delta, 57%; in the assay on p38-gamma, 40%.
For the molecule `CN1CCN(Cc2cccc(-c3ccc4c(Nc5ccc(Oc6ccccc6)cc5)ccnc4c3)c2)CC1` [GW578342], the “%Inh” value was 79% in the assay with ZAK; 14% in the assay with ZAP70; 23% with p38-alpha; 0% in the assay with p38-beta; 37% in the assay on p38-delta; 2% in the assay with p38-gamma.
As to `CCn1c(-c2nonc2N)nc2c(C#CC(C)(C)O)nc(OC[C@H](N)c3ccccc3)cc21` [GSK943949], the “%Inh” value with ZAK was 0%; with ZAP70, 0%; with p38-alpha, 0%; with p38-beta, 0%; with p38-delta, 0%; in the assay with p38-gamma, 34%.
On to `c1ccc(-c2n[nH]cc2Nc2ccnc3ccccc23)nc1` [GW694077], for which the “%Inh” value in the assay with ZAK is on record as 0%; with ZAP70 it was 0%; with p38-alpha it was 2%; in the assay with p38-beta it was 0%; in the assay on p38-delta, 0%; in the assay on p38-gamma it was 0%.
Regarding `COC(=O)Nc1nc2cc(Oc3ccc(NC(=O)Nc4cc(C(F)(F)F)ccc4F)cn3)ccc2[nH]1.Cl.Cl` [GW681170], the “%Inh” value in the assay with ZAK worked out at 92%; with ZAP70, 0%; in the assay on p38-alpha, 70%; with p38-beta, 34%; in the assay on p38-delta, 75%; with p38-gamma, 42%.
As to `Cc1ccc(C(=O)N2CC[C@@H](O)C2)cc1-n1c(C)cc(OCc2ccc(F)cc2F)c(Br)c1=O`, the “%Inh” value in the assay on ZAK was found to be 0%; in the assay with ZAP70 it was 0%; with p38-alpha, 100%; in the assay with p38-beta, 95.4%; with p38-delta it was 7%; with p38-gamma it was 5%.
In the case of `COc1ccc(Nc2nccc(N3CCC(NC(=O)Nc4cccc(OC)c4)C3)n2)cc1` (stereo not drawn) [GSK1379742], the “%Inh” value with ZAK turned out to be 2%; with ZAP70 it was 3%; with p38-alpha it was 1%; in the assay with p38-beta, 0%; with p38-delta, 29%; in the assay on p38-gamma it was 0%.
Take `Cl.c1ccc(-c2ccc3c(Nc4ccc5[nH]ccc5c4)ccnc3c2)nc1` [GW440138]: the “%Inh” value is 0% in the assay with ZAK; 49% with ZAP70; 20% in the assay on p38-alpha; 0% with p38-beta; 41% with p38-delta; 0% in the assay on p38-gamma.
On to `CC(C)(C)c1ccc2nccc(Nc3cccc(O)c3)c2c1` [GW856795], for which the “%Inh” value in the assay on ZAK is recorded as 0%; with ZAP70, 42%; with p38-alpha it was 0%; with p38-beta, 0%; with p38-delta it was 12%; in the assay on p38-gamma it was 18%.
Consider `CC(=O)N1CCN(c2ccc(Nc3nccc(-c4sc(C(C)C)nc4-c4cccc(NS(=O)(=O)c5cccc(Cl)c5)c4)n3)cn2)CC1` [GSK1660437], for which the “%Inh” value is 96.7% in the assay with ZAK; 0% with ZAP70; 32% in the assay with p38-alpha; 0% with p38-beta; 0% in the assay on p38-delta; 11% in the assay with p38-gamma.
For `Cc1ccc(C)c(NC(=O)NC2CCN(c3ccnc(Nc4ccc(F)cc4)n3)C2)c1` (stereo not drawn) [GSK1379720], the “%Inh” value in the assay on ZAK was 15%; in the assay on ZAP70, 0%; with p38-alpha, 11%; with p38-beta, 0%; in the assay with p38-delta, 45%; in the assay with p38-gamma, 16%.
Turning to `Cc1ccc(C(=O)Nc2ccc(Nc3ccnc4cc(-c5nccs5)ccc34)cc2O)cc1.Cl` [GW494702], the “%Inh” value in the assay on ZAK is 63%; in the assay with ZAP70, 33%; with p38-alpha it was 0%; in the assay with p38-beta it was 0%; in the assay on p38-delta, 21%; in the assay with p38-gamma it was 19%.
Consider `C[C@@H]1CC[C@@H](C(=O)Nc2ccccc2)CN1c1cc(-c2ccc3c(N)n[nH]c3c2)nc(N)n1` [GSK2286062], for which the “%Inh” value in the assay with ZAK was 0%; in the assay on ZAP70, 0%; in the assay with p38-alpha, 28%; with p38-beta it was 0%; with p38-delta it was 13%; in the assay with p38-gamma, 46%.
Consider `FC(F)(F)c1ccc(/C=C/c2cncnc2Nc2ccc3[nH]c(Cc4ccccc4)nc3c2)cc1` [GW709199], for which the “%Inh” value in the assay with ZAK is on record as 0%; with ZAP70 it was 9%; in the assay on p38-alpha, 0%; in the assay with p38-beta, 3%; with p38-delta, 0%; with p38-gamma it was 35%.
As for `O=C(Nc1cccc(-c2nn3ncccc3c2-c2ccnc(Nc3ccccc3)n2)c1)c1c(F)cccc1F` [GSK198271], the “%Inh” value in the assay on ZAK stood at 96.6%; with ZAP70, 0%; with p38-alpha, 99.3%; in the assay on p38-beta it was 99.2%; in the assay with p38-delta it was 77%; in the assay with p38-gamma it was 0%.
With `CCCCc1nn2ncccc2c1-c1ccnc(Nc2ccc(N3CCN(C)CC3)cc2)n1` [GW684941], the “%Inh” value in the assay with ZAK worked out at 51%; in the assay on ZAP70 it was 0%; with p38-alpha, 94.2%; with p38-beta, 43%; with p38-delta it was 21%; in the assay with p38-gamma, 0%.
For `COc1cc(Nc2nccc(-c3c(-c4cccc(NC(=O)c5c(F)cccc5F)c4)nn4ccccc34)n2)cc(OC)c1OC` [GSK323521], the “%Inh” value in the assay on ZAK is given as 0%; in the assay on ZAP70, 0%; in the assay with p38-alpha it was 0%; in the assay with p38-beta, 7%; with p38-delta, 43%; in the assay on p38-gamma it was 42%.
With `COc1cc2c(cc1OCCN1CCNCC1)ncc1c3ccc(C#N)cc3[nH]c21`, the “%Inh” value with ZAK is listed as 8%; with ZAP70, 28%; in the assay on p38-alpha, 9%; with p38-beta, 3%; in the assay with p38-delta, 0%; in the assay on p38-gamma it was 30%.
On to `Oc1cc(Nc2ccnc3cc(I)ccc23)ccc1F` [GW552771], for which the “%Inh” value stood at 73% with ZAK; 0% in the assay on ZAP70; 4% in the assay with p38-alpha; 0% in the assay on p38-beta; 27% in the assay with p38-delta; 0% in the assay on p38-gamma.
